A selection: hits, their analogues and other compounds. The true share with any hit is near 14%.
HADH2 inhib – qHTS Assay for Inhibitors of HADH2 (Hydroxyacyl-Coenzyme A Dehydrogenase, Type II) | AID 886, 2007 | 3-hydroxyacyl-CoA dehydrogenase type-2 (Homo sapiens), Q99714 | 73,000 tested, 3.4% active | Potency, µM (titrated, usually from 57.1 µM), without a hit: at the top dose activity change, negative = inhibition, usual class: inhibitors | recombinant HADH2, NADH fluorescence, beta-hydroxybutyryl-CoA; note: potency is the fitted concentration of half-maximal effect; % is set by controls: 0 for no effect and ±100 for the full control effect; nearly all actives have a fitted effect of over 60% in size
Target sequence (Q99714 whole entry, looked up, one chain of several): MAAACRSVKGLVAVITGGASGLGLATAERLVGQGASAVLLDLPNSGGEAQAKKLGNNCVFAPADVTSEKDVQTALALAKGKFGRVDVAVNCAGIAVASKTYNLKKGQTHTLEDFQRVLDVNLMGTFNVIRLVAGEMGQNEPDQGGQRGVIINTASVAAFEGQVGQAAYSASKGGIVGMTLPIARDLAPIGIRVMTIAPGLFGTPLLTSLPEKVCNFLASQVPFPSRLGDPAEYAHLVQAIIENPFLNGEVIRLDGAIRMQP
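Buffer 100 mM Tris-HCl pH 9.0/0.01% Tween-20; HADH2 20 nM; NAD+ 1 mM; beta-hydroxybutyryl-CoA 90 uM (all final). 15 min cpd preincubation, RT.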
A350 fluor – qHTS Assay for Spectroscopic Profiling in A350 Spectral Region. AID 590, 2007. max dye-equivalent concentration, M. Compound autofluorescence, 340/450 nm, Alexa 350 dye-equivalents; stronger effect = higher value. 59,000 tested, 11% active; in the data active = max dye-equivalent concentration above about 10 nM; inconclusive = mostly about 1.1 nM to 9.6 nM
HSD17B inhib – qHTS Assay for Inhibitors of HSD17B4, hydroxysteroid (17-beta) dehydrogenase 4 | AID 893, 2007 | recombinant HSD17B10, NADH fluorescence kinetic | 75,000 tested, 7.6% active | Potency, µM (titrated, usually from 57.1 µM), inactives show at the top dose activity change, negative = inhibition, actives largely listed as inhibitors | 3-hydroxyacyl-CoA dehydrogenase type-2 (Homo sapiens), Q99714;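 note: the protocol describes HADH2 (HSD17B10) and not the HSD17B4 of the title; potency is the fitted concentration of half-maximal effect; % is set by controls: 0 for no effect and ±100 for the full control effect; nearly all actives have a fitted effect of over 70% in size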
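His-tagged E. coli-expressed HADH2 at 20 nM in 100 mM Tris-HCl pH 9.0 with 0.01 % Tween-20, preincubated 15 min with compound at room temperature. Reaction with 1 mM NAD+ and 90 uM beta-hydroxybutyryl coenzyme A; NADH fluorescence (360/450 nm) read kinetically over 4 min, last minus first point.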
4-MU autofl – qHTS Assay for Spectroscopic Profiling in 4-MU Spectral Region; compound autofluorescence, 340/450 nm, 4-MU equivalents; stronger effect = higher value; max dye-equivalent concentration, M; 59,000 tested, 11% active; AID 589, 2007; in the data active = max dye-equivalent concentration above about 10 nM; inconclusive = mostly about 1.1 nM to 9.6 nM
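Compounds in 100 mM Tris, pH 8.0, incubated 15 min at room temperature, then fluorescence read at 340 nm excitation/450 nm emission. Signal converted to 4-MU dye-equivalent concentration using an on-plate six-point 4-MU standard curve.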
AID923 – qHTS Assay for Allosteric/Competitive Inhibitors of Caspase-1: Spectroscopic Profiling in AFC Spectral Region | compound fluorescence, AFC spectral region (405/520 nm) | Potency, µM (top dose mostly 57.5 µM), for the others: at the top dose fluorescence increase, actives largely listed as activators | 75,000 tested, 1.1% active | AID 923, 2007; note: potency is the fitted concentration of half-maximal effect; 0% is about no effect
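Baseline compound fluorescence (AFC region, 405 nm ex/520 nm em) taken from the intercept of kinetic reads with 50 nM caspase-1 and 5 uM Ac-WEHD-AFC; normalized to an on-plate AFC standard curve; compounds titrated up to 57 uM.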
CRE Fsk mod – Cell signaling CRE-BLA (Fsk stim); Potency, µM (series often up to 38.2 µM), inactives show at the top dose activity change, negative = inhibition, actives largely listed as activators; 71,000 tested, 2.5% active; CHO CRE-bla reporter (cAMP response element driving beta-lactamase), forskolin EC10, beta-lactamase ratio; active = well fitted activation curve with a large enough effect in the signal ratio, with a control signal flat, not every such curve was filed as active; inconclusive = small, poorly fitted or top-dose-only effect, or effect the other way, or a change in a side signal; the % refers to the signal ratio; note: potency is the fitted concentration of half-maximal effect; % of control where 0% means no effect
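Titrated compounds plus EC10 NKH 477 on CHO CRE-bla cells, 3 h, 37 °C. CCF4, 2 h RT. Ratio 460/530 nm → AC50.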
The depositor's hits bear a star; ! = repeats disagree; [ ] = remark or other dose. Unless noted, calls come from the whole dose curve; as a rule, active = well fitted curve in the direction sought with a large enough effect; inconclusive = small, poorly fitted or top-dose-only effect, or another doubt; inactive = no such curve, though single readings can be large; an effect the other way counts as inactive or inconclusive.

`C=CC[C@@H]1C=C[C@H](O/N=C\[C@@H](C)[C@H](OCc2ccccc2)C(C)C)[C@H](CO)O1` gave HADH2 inhib 1.9%[11.4 µM], HSD17B inhib -1.4%[11.4 µM] and AID923 -1.0%[11.5 µM].
Screening Cc1nc(N2CCOCC2)c2nc(-c3ccccc3)n(CCCN3CCOCC3)c2n1 returned HADH2 inhib inconclusive, HSD17B inhib 20µM*, AID923 6.8% and CRE Fsk mod inconclusive.
c1ccc2[nH]c(-c3cscn3)nc2c1 was read as HADH2 inhib 1.7%, A350 fluor inactive, HSD17B inhib -1.4%, 4-MU autofl inactive, AID923 0.3% and CRE Fsk mod inconclusive.
COC(=O)CN(c1cc(OC)ccc1OC)S(=O)(=O)c1ccc(OC)c(OC)c1 was read as A350 fluor 2.78e-08M* and 4-MU autofl 2.41e-08M*.
For CCOC(=O)N1CCC(NC(=O)c2cc3c(-c4ccc(Cl)cc4)nn(C)c3s2)CC1 the results were HADH2 inhib -1.0%, HSD17B inhib 25.1µM*, AID923 0.4% and CRE Fsk mod -3.4%.
`CCCNC(=O)OC[C@@H]1O[C@H](CCO/N=C\C[C@H]2C=C[C@H](OC(C)=O)[C@@H](COC(C)=O)O2)C=C[C@@H]1Oc1ccc(OC)cc1` gave HADH2 inhib 28.4%[11.4 µM], HSD17B inhib 5.0%[11.4 µM] and AID923 -1.0%[11.5 µM].
For O=C(NCCO)c1nc(NCCO)c2ccccc2n1 the results were HADH2 inhib 9.5%, A350 fluor inactive, HSD17B inhib 4.4%, 4-MU autofl inactive, AID923 2.5% and CRE Fsk mod 3.2%.
For CCn1c2ccccc2c2cc(NC(=O)CCCN3C(=O)CCC3=O)ccc21 the results were HADH2 inhib 15.6%, A350 fluor inconclusive, HSD17B inhib -25.8%, 4-MU autofl inconclusive, AID923 -0.1% and CRE Fsk mod 8.2%.
`CCn1nc(NC(=O)c2ccncc2)c2cc3ccc(C)cc3nc21` gave HADH2 inhib 43.6%, A350 fluor 8.5e-08M*, HSD17B inhib 461.1%, 4-MU autofl 6.56e-08M*, AID923 6.5% and CRE Fsk mod 12.6µM*.
Cc1ccc(S(=O)(=O)N(Cc2cc3cc4c(cc3[nH]c2=O)OCCO4)CC2CCCO2)cc1 (stereo unspecified) was read as HADH2 inhib -6.0%, A350 fluor 4.17e-08M*, HSD17B inhib inconclusive, 4-MU autofl 4.61e-08M*, AID923 2.5% and CRE Fsk mod 1.0%.
CN(C)S(=O)(=O)Nc1ccccc1C(N)=O was read as HADH2 inhib inconclusive, A350 fluor 2.17e-08M*, HSD17B inhib 31.6µM*, 4-MU autofl 2.38e-08M*, AID923 -0.2% and CRE Fsk mod -1.9%.
Screening CCOc1cc(/C=N/n2cnnc2)cc(Br)c1O returned HADH2 inhib -18.6%, A350 fluor 3.97e-08M*, HSD17B inhib inconclusive, 4-MU autofl 4.26e-08M*, AID923 5.3% and CRE Fsk mod 3.1%.
Cn1c(=NC(=O)CSCC(=O)N2CCCC2)sc2ccccc21 was read as HADH2 inhib 0.7%, A350 fluor 2.2e-08M*, HSD17B inhib -0.8%, 4-MU autofl 2.29e-08M*, AID923 0.5% and CRE Fsk mod inconclusive.
CCCCC(CCC(=O)Nc1ccccc1C(=O)OCC)C(=O)O (stereo unspecified) was read as HADH2 inhib 18.9%, A350 fluor inactive, HSD17B inhib 25.1µM*, 4-MU autofl inactive, AID923 1.3% and CRE Fsk mod -0.2%.
Cc1cc2c(c(N3CCOCC3)n1)C(=O)OC2 was read as HADH2 inhib -16.9%, A350 fluor 1.73e-08M*, HSD17B inhib inconclusive, 4-MU autofl 1.77e-08M*, AID923 -0.8% and CRE Fsk mod 12.0%.
For CC(=O)OC/C=C(\C)CCC=C(C)C the results were HADH2 inhib -8.0%, HSD17B inhib -0.4%, AID923 -0.3% and CRE Fsk mod -11.5%.
For O=C(CCN1CCc2ccccc2C1)c1ccc2c(c1)OCCO2 the results were HADH2 inhib -26.1%, A350 fluor inactive, HSD17B inhib 5.6%, 4-MU autofl inactive, AID923 0.6% and CRE Fsk mod inconclusive.
O=C(OCc1nnc(-c2ccccc2)o1)c1ccc(S(=O)(=O)NCc2ccco2)cc1 was read as HADH2 inhib 18.7%, A350 fluor inactive, HSD17B inhib -24.5%, 4-MU autofl inactive, AID923 0.4% and CRE Fsk mod 10.2%.
For CN(c1ccc(Cl)cc1)c1cc(=O)n(C)c2ccccc12 the results were HADH2 inhib -20.5%, A350 fluor inactive, HSD17B inhib -12.9%, 4-MU autofl inactive, AID923 0.6% and CRE Fsk mod 11.9%.
O=C(CSc1ncccc1-c1nc2ccccc2[nH]1)N1CCCCC1 was read as HADH2 inhib -9.1%, A350 fluor 3.5e-08M*, HSD17B inhib inconclusive, 4-MU autofl 3.48e-08M*, AID923 1.8% and CRE Fsk mod inconclusive.
For Cc1cccc(N2CCN(C(=O)Cn3sc4nc(C)cc(C)c4c3=O)CC2C)c1 (stereo unspecified) the results were HADH2 inhib 0.126µM*, HSD17B inhib 12.6µM*, AID923 -2.1% and CRE Fsk mod inconclusive.
`CCOc1ccc(NC(=O)c2ccncc2)cc1` gave HADH2 inhib 4.7%, A350 fluor inactive, HSD17B inhib -0.4%, 4-MU autofl inactive, AID923 0.3% and CRE Fsk mod -13.9%.
`COc1ccccc1N(CC(O)CN1C(=O)NC(C)(C)C1=O)S(=O)(=O)c1ccc(C)cc1` (stereo unspecified) gave HADH2 inhib 0.0%, HSD17B inhib 8.7%, AID923 -0.1% and CRE Fsk mod -0.2%.
`Cc1nc2cncnc2n(Cc2ccc(F)cc2)c1=O` gave HADH2 inhib -0.3%, A350 fluor inactive, HSD17B inhib 11.6%, 4-MU autofl inactive, AID923 2.1% and CRE Fsk mod inconclusive.
Screening Cc1c(NC(=O)CC2CC(C)OC2=O)c(=O)n(-c2ccccc2)n1C (stereo unspecified) returned HADH2 inhib inactive, A350 fluor 1.03e-05M*, HSD17B inhib 5.2%, 4-MU autofl 7.42e-06M*, AID923 -1.4% and CRE Fsk mod inconclusive.
NC1(C(=O)NC2(C(=O)O)CCCC2)CCCC1 was read as HADH2 inhib -5.2%[11.4 µM], A350 fluor inactive, HSD17B inhib 4.5%[11.4 µM], 4-MU autofl inactive, AID923 1.8%[11.5 µM] and CRE Fsk mod 1.5%[7.6 µM].
